Values without a mark were called inactive. Results filed as inconclusive are left out. Activity calls are given as the source filed them. Unless noted, the call rests on the fitted dose curve.

Experiment [1] is described as follows: Nuclear factor erythroid 2-related factor 2/antioxidant responsive element (Nrf2/ARE) small molecule agonists: qHTS cell viability counter screen in human keratinocytes (AID 1919968; active means well fitted curve in the direction sought with a large enough effect in the repeat runs; an effect the other way counts as inactive or inconclusive; further: nearly all actives have a fitted effect of over 55% in size). In short, it runs like this:
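In human HaCaT keratinocytes stably expressing an ARE-driven luciferase, compound exposure lasted 23 h at 37 C under 5% CO2. Viable cells are quantified with a protease-based fluorogenic reagent (CellTiter-Fluor) read 1 h after addition.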
A general note: qHTS replaces the single test concentration by a dilution series.

The nature of experiment [2]: Nuclear factor erythroid 2-related factor 2/antioxidant responsive element (Nrf2/ARE) small molecule agonists: luciferase reporter gene qHTS assay in human keratinocytes (AID 1919969). Further: nearly all actives have a fitted effect of over 35% in size.
Experiment [3] has as its target Gonadotropin-releasing hormone receptor (Homo sapiens) (UniProt P30968). As to the kind of experiment: Human gonadotropin-releasing hormone receptor (GnRHR) small molecule agonists, calcium flux assay in GnRHR-HEK293 cells (AID 1920063). Further: nearly all actives have a fitted effect of over 35% in size. In outline: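 Intracellular calcium rise is the read-out: engineered human GnRHR HEK293 cells, dye-loaded, are exposed to DMSO-dissolved compounds and fluorescence at Ex/Em 480/540 is tracked for 3 min.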
(In general: Calcium flux is commonly read through the fluorescence of an indicator in the cells.)

For experiment [4], the target named is KiSS-1 receptor (Homo sapiens) (UniProt Q969F8). Briefly: Human kisspeptin (KISS1R) small molecule agonists, calcium flux assay in KISS1R-HEK293 cells (AID 1920064; active means well fitted curve in the direction sought with a large enough effect in the repeat runs; an effect the other way counts as inactive or inconclusive). In outline:
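Concentration-response testing used 15 concentrations in triplicate on human KISS1R-expressing HEK293 cells. Calcium-dependent fluorescence (Ex/Em 480/540) was followed kinetically for 3 min after compound transfer.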

The nature of experiment [5]: G protein-coupled receptor (GPCR) small molecule agonists, calcium flux assay: HEK293 wild type cell line counter screen (AID 1920065). In short, it runs like this: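 Fluorescence intensity signals activation. After overnight (18 h) culture and a 1 h calcium dye load at 37 C, compounds are added by pin tool and the plate read at 480/540 nm for 3 min in 1 s steps.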
Experiment [6] can be described thus: p53 small molecule agonists, cell-based qHTS assay with human liver microsomes (AID 1963577).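 Further: p53 response element beta-lactamase reporter cells with liver microsomes plus NADPH.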 In outline: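 Reporter activation was measured by LiveBLAzer fluorescence intensity in p53RE-bla cells, which had been exposed to compounds for 16 h at 37 C alongside 0.5 mg/mL human liver microsomes and 0.5 mg/mL NADPH (final concentrations).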
Experiment [7] is described as follows: p53 small molecule agonists, cell-based qHTS assay with rat liver microsomes (AID 1963578). In outline: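 Compound in DMSO added to p53RE-bla cells 5 h post-plating; rat microsomes/NADPH 0.5 mg/mL final; 16 h, 37 C; LiveBLAzer 2 h RT.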
Experiment [8] in a line: p53 small molecule agonists, cell-based qHTS assay with human liver microsomes: qHTS cell viability counter screen (AID 1963579). Further: nearly all actives have a fitted effect of over 45% in size. In short, it runs like this:
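HLM-supplemented (0.5 mg/mL final) and NADPH-supplemented (0.5 mg/mL final) p53RE-bla cultures, 4,000 cells per well, were dosed with compounds in DMSO for 16 h at 37 C; luminescent ATP detection (CellTiter-Glo, 30 min, room temperature) quantified surviving cells.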

Experiment [9] in a line: p53 small molecule agonists, cell-based qHTS assay with rat liver microsomes: qHTS cell viability counter screen (AID 1963580). Further: nearly all actives have a fitted effect of over 45% in size. In outline: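 Rat liver microsome (0.5 mg/mL final) and NADPH (0.5 mg/mL final) co-incubation with compounds for 16 h at 37 C on HCT-116 p53RE-bla cells; cytotoxicity taken from intracellular ATP luminescence.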
A short description of experiment [10]: p53 small molecule agonists, cell-based qHTS assay: qHTS cell viability counter screen (AID 1963581). Further: nearly all actives have a fitted effect of over 45% in size. In outline: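 Luminescence from CellTiter-Glo, reflecting ATP content, serves as the cytotoxicity measure; it is taken after the 2 h reporter substrate step in HCT-116 p53RE-bla cells dosed for 16 h at 37 C.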
Experiment [11] in a line: p53 small molecule agonists, cell-based qHTS assay (AID 1963582; active means well fitted activation curve with a large enough effect in the signal ratio in the repeat runs, not every such curve was filed as active; the % refers to the signal ratio). In outline: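 After plating, p53RE-bla cells sat 5 h in the incubator; compounds or DMSO vehicle were pinned in; a 16 h incubation at 37 C followed; FRET substrate was added and, 2 h later at RT, fluorescence was measured.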
The target in experiment [12] is 5-hydroxytryptamine receptor 2A (Homo sapiens) (UniProt P28223). Briefly: 5-hydroxytryptamine receptor 2A (HTR2A) small molecule antagonists, cell-based qHTS assay (AID 1963586). Further: nearly all actives have a fitted effect of over 45% in size. In outline:
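CHO cells stably expressing human HTR2A were plated for 18 h at 37 C, then loaded with calcium dye for 1 h. Compounds were preincubated 5 min at room temperature before DOI (4 nM solution) was added. Kinetic fluorescence was read for 3 min.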

The target is the same in experiment [13]. As to the kind of experiment: 5-hydroxytryptamine receptor 2A (HTR2A) small molecule agonists, cell-based qHTS assay (AID 1963587). Further: nearly all actives have a fitted effect of over 30% in size. In outline:
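Kinetic calcium-flux fluorescence (2 min, 1 sec intervals) after compound addition in agonist mode. HTR2A-CHO cells were cultured 18 h, then dye-loaded 1 h at 37 C.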

For experiment [14], the target named is Muscarinic acetylcholine receptor M1 (Homo sapiens) (UniProt P11229). As to the kind of experiment: Cholinergic receptor muscarinic 1 (CHRM1) small molecule antagonists, cell-based qHTS assay (AID 1963588). Further: nearly all actives have a fitted effect of over 40% in size. In outline:
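Compounds were tested at 15 concentrations in three independent runs. Dye-loaded CHRM1-CHO cells were exposed 5 min at room temperature before stimulation by acetylcholine added at 50nM. Intracellular calcium was read kinetically on FDSS for 3 min.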

The target is the same in experiment [15]. As to the kind of experiment: Cholinergic receptor muscarinic 1 (CHRM1) small molecule agonists, cell-based qHTS assay (AID 1963589). Further: nearly all actives have a fitted effect of over 35% in size. Further: potency means the concentration at half of the fitted maximal effect. In short, it runs like this:
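Fluorescent calcium dye reports M1 activation in stably transfected CHO cells. Compounds, 15 concentrations, added after 1 h dye loading at 37 C; kinetic reading at 1 sec intervals.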

A short description of experiment [16]: cAMP Responsive Elements (CRE) small molecule agonists, cell-based qHTS assay (AID 1963590). In short, it runs like this:
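Compound exposure lasted 3 h at 37 C/5% CO2 in CRE-bla HEK 293T cells grown in assay medium with 10% dialyzed FBS and 25 mM HEPES. Reporter signal came from LiveBLAzer B/G FRET substrate, 2 h, room temperature.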

A short description of experiment [17]: cAMP Responsive Elements (CRE) small molecule antagonists, cell-based qHTS assay (AID 1963591; active means well fitted inhibition curve with a large enough effect in the signal ratio in the repeat runs, not every such curve was filed as active; the % refers to the signal ratio). In outline:
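Stimulation used NKH477 at a final 0.25 uM for 3 h in compound-treated CRE-bla HEK293T cells, seeded 18 h beforehand. Reporter activity was measured with LiveBLAzer B/G FRET substrate after 2 h at room temperature.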

Experiment [18] addresses Beta-2 adrenergic receptor (Homo sapiens) (UniProt P07550). Briefly: Adrenergic beta2 receptor (ADRB2) small molecule antagonists, cell-based qHTS assay (AID 1963592). Further: series mostly up to about 92 µM; nearly all actives have a fitted effect of over 50% in size. In outline: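 Assay format: CHO-ADRB2 cells, 18-20hr seeding at 37C/5% CO2, then compound plus 1nM isoproterenol agonist mix for 0.5hr RT. Homogeneous time-resolved fluorescence cAMP detection after 1hr, expressed as 665/615 nm ratio.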

Experiment [19] concerns the target D(2) dopamine receptor (Homo sapiens) (UniProt P14416). Briefly: Dopamine D2 receptor (DRD2) small molecule agonists, cell-based qHTS assay (AID 1963594). Further: nearly all actives have a fitted effect of over 35% in size. In short, it runs like this: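 cAMP accumulation in DRD2-HEK293 cells measured by HTRF after 1 h detection; compounds added 10 min before NKH477 (200nM […]) forskolin-analogue stimulation, 30 min at room temperature, with Ro20-1724 present at 0.1 mM final.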

Experiment [20] shares this target. As to the kind of experiment: Dopamine D2 receptor (DRD2) small molecule antagonists, cell-based qHTS assay (AID 1963595; active means well fitted inhibition curve with a large enough effect in the signal ratio in the repeat runs, with a control signal flat; the % refers to the signal ratio). In outline:
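Antagonism was scored as restored cAMP in HEK293-DRD2 cells. These cells were stimulated with 200 nM NKH477 and 12 nM quinpirole for 30 min at room temperature, in the presence of 0.1 mM Ro20-1724.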
On the % scale 0 is the no-effect control and ±100 the full control effect.

Chain of 5-hydroxytryptamine receptor 2A (Homo sapiens) (P28223 whole entry, looked up): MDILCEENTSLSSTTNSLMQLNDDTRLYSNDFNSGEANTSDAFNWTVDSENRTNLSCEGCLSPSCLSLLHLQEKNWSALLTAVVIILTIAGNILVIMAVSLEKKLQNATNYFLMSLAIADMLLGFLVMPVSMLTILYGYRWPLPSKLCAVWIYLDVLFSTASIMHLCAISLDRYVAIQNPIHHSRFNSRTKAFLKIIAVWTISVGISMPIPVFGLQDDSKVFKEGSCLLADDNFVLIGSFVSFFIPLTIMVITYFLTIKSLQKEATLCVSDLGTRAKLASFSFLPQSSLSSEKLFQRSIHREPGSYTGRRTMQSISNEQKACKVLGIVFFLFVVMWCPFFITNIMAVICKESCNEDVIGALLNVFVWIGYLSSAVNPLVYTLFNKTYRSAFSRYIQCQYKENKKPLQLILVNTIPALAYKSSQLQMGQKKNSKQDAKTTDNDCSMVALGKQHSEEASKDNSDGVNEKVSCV
Chain of Gonadotropin-releasing hormone receptor (Homo sapiens) (P30968 whole entry, looked up): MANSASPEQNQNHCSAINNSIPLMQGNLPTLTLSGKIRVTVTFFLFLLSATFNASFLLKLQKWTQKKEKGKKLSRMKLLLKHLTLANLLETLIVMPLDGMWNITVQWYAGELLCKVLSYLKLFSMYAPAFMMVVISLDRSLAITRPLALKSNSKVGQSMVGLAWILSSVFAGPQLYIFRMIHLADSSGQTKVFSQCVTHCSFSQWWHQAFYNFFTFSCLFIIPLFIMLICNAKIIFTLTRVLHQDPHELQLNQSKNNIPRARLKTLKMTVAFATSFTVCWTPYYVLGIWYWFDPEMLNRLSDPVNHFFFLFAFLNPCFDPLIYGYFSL
Chain of D(2) dopamine receptor (Homo sapiens) (P14416 whole entry, looked up): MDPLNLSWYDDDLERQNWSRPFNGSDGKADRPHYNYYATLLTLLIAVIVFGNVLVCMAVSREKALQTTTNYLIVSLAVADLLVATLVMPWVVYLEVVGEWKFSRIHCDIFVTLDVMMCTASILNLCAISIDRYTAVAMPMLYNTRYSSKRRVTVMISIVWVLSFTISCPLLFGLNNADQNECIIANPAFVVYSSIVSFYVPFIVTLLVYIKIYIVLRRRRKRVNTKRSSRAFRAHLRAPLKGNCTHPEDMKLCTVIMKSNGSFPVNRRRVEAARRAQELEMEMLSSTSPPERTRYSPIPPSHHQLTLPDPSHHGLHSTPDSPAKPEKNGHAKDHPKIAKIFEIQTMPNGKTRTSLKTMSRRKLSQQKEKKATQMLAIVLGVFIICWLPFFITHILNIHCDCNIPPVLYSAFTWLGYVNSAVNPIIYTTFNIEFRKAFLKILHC
Chain of Muscarinic acetylcholine receptor M1 (Homo sapiens) (P11229 whole entry, looked up): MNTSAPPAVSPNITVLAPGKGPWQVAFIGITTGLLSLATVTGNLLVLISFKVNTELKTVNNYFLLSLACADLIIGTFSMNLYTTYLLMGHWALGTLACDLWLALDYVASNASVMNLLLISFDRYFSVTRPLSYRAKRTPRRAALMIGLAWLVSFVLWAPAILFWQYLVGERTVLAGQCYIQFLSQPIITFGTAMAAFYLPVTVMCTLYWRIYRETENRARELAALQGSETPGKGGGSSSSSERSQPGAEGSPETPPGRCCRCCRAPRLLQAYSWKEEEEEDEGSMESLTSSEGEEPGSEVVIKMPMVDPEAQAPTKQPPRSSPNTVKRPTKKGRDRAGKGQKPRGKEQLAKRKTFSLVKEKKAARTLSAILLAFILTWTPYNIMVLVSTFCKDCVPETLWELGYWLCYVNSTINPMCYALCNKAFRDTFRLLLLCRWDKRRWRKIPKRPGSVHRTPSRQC
Chain of Beta-2 adrenergic receptor (Homo sapiens) (P07550 whole entry, looked up): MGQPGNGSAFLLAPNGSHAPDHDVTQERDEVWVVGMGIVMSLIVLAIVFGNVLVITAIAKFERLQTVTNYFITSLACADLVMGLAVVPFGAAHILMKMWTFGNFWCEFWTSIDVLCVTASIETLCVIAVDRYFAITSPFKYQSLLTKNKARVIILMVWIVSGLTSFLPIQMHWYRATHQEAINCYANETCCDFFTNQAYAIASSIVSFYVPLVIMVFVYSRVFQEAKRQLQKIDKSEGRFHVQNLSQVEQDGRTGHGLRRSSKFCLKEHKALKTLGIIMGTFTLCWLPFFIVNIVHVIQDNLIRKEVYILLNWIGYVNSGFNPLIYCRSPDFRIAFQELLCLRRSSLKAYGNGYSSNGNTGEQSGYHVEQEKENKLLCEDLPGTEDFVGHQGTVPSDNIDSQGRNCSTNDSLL
Chain of KiSS-1 receptor (Homo sapiens) (Q969F8 whole entry, looked up): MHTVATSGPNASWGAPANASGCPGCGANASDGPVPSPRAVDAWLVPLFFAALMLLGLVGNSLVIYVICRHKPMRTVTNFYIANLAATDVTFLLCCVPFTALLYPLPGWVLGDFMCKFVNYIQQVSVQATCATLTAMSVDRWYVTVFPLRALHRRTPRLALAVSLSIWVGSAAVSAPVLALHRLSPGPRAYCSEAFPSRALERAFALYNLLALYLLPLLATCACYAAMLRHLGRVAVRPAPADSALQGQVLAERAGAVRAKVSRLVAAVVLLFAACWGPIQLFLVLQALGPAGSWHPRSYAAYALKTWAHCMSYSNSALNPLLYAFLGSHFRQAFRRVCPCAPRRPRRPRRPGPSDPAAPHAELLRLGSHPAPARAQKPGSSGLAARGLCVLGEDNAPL

For `[O]=[Mo](=[O])=[O]`, the activity change, negative = cytotoxicity in experiment [1] is 1.36% [at 19 µM]; in [8] it was 2.49% [at 13.5 µM]; in experiment [9], 5.17% [at 13.5 µM]; in experiment [10], 14.2% [at 13.5 µM]. The activity, positive = activation in experiment [2] is -5.06% [at 19 µM]. Further, the activity change in experiment [3] was -0.246% [at 11.8 µM, stronger effect = higher value]. Besides, the activation in [4] was -1.57% [at 15.8 µM]; in experiment [5], -0.132% [at 11.8 µM]; in experiment [6], -1.11% [at 13.5 µM]; in experiment [7], -0.845% [at 13.6 µM]; in experiment [11], -2.07% [at 13.5 µM]; in [13], 4.75% [at 15.9 µM]. For the same molecule, the figures for the activation in [15], in experiment [16] and in experiment [19] were 0.586% [at 15.8 µM], 0.435% [at 19 µM] and -0.0356% [at 19 µM], respectively. The activity, negative = inhibition in experiment [12] was -16.5% [at 12.7 µM]; in experiment [14] it was 1.32% [at 12.6 µM]. Also, the activity change, negative = inhibition in experiment [17] is 1.4% [at 18.9 µM]; in [18], -19.7% [at 19 µM]; in experiment [20], -0.307% [at 18.9 µM].

`CCc1cc(S(=O)(=O)O)c2cc(C(C)C)cccc1-2`: the Potency result in [1], in experiment [2], in experiment [3], in [6], in experiment [7] and in experiment [8] was “inactive” throughout. Further, the Potency entry in experiment [9], in [10], in [11], in experiment [12], in [13] and in experiment [14] was “inactive” in each case. The Potency entry in experiment [15], in [16], in experiment [17], in experiment [18], in experiment [19] and in experiment [20] was “inactive” each time. Further, the outcome in experiment [4] and in [5] was inactive.

On to `CCCCCOC(=O)CCC`, for which the Potency entry in experiment [1], in experiment [2], in experiment [3], in experiment [6], in experiment [7] and in experiment [8] was “inactive” in each case. Besides, the Potency entry in experiment [9], in experiment [10], in experiment [11], in experiment [12], in experiment [13] and in experiment [14] was “inactive” throughout. In addition, the Potency result in [15], in experiment [16], in experiment [17], in [18], in experiment [19] and in experiment [20] was “inactive” throughout. The outcome in [4] and in experiment [5] was inactive.

With `C=CCON/C(CCC)=C1\C(=O)CC(C)(C)C(C(=O)OC)=C1O`, the Potency result in [1], in experiment [2], in [3], in experiment [6], in [7] and in experiment [8] was “inactive” each time. Further, the Potency result in experiment [9], in [10], in experiment [11], in [12], in experiment [13] and in [14] was “inactive” throughout. Also, the Potency entry in experiment [16], in experiment [17], in experiment [18], in experiment [19] and in experiment [20] was “inactive” in each case. The result in experiment [4] and in experiment [5] was inactive. The Potency in experiment [15] is 4.84 µM (active).

On to `O=S(=O)(O)c1ccc(O)c2ncccc12`, for which the Potency entry in experiment [1], in experiment [2], in experiment [3], in experiment [6], in experiment [7] and in [8] was “inactive” throughout. Moreover, the Potency entry in experiment [9], in experiment [10], in experiment [11], in experiment [12], in experiment [13] and in [14] was “inactive” throughout. Moreover, the Potency entry in [15], in [16], in experiment [18], in [19] and in experiment [20] was “inactive” in each case. The outcome in experiment [4] and in [5] was inactive.

Regarding `O=C(CCBr)N1CCN(C(=O)CCBr)CC1`, the Potency entry in [1], in [2], in [3], in experiment [6], in experiment [7] and in experiment [8] was “inactive” in each case. The Potency entry in [9], in [10], in experiment [11], in experiment [12], in experiment [13] and in experiment [14] was “inactive” in each case. Further, the Potency result in experiment [15], in [16], in [17], in experiment [18] and in [20] was “inactive” each time. For the same molecule, the outcome in [4] and in [5] was inactive.

Turning to `Nc1ccnc(=O)[nH]1`, the Potency result in experiment [1], in experiment [2], in [3], in experiment [6], in experiment [7] and in [8] was “inactive” in each case. Besides, the Potency result in experiment [9], in experiment [10], in experiment [11], in experiment [12], in experiment [13] and in experiment [14] was “inactive” throughout. The Potency entry in experiment [15], in [16], in experiment [17], in [18] and in experiment [20] was “inactive” in each case. Moreover, the result in [4] and in experiment [5] was inactive.
